Results on 10 compounds are retold here after PubChem BioAssay (EPA / NIEHS).

Where “and” joins values, the source holds several entries; their conditions need not be identical. Equal entries are not always repeated. Records with an inconclusive call do not appear. Calls of active or inactive are those of the source. The calls were made as follows: active = hit-call score of the fitted dose curve at least 0.9, where 1 is the maximum; inconclusive = response in the unintended direction; inactive = score below 0.9.

The assay deals with Nuclear receptor subfamily 1 group I member 2 (Mus musculus) (UniProt O54915). Nature of the assay: ATG_mPXR_XSP2: Attagene TRANS-FACTORIAL Multi-Species (XSP1) HepG2 Assay for mouse Pregnane X Receptor (PXR) (AID 2283831). The protocol: ATG_XSP2_multi-species_TRANS is a cell-based, multiplexed assay created by modifying the existing Attagene TRANS-FACTORIAL system to include a panel of nuclear receptors from some or all the following species: human (Homo sapiens), mouse (Mus musculus), frog (Xenopus laevis), zebrafish (Danio rerio), chicken (Gallus gallus), and turtle (Chrysemys picta). The ECOTOX-FACTORIAL format uses HepG2, a human liver cell line, with measurements taken at 24 hours after chemical dosing in a 24-well plate. Xsp2 included 3 nM 6-alpha-fluorotestosterone and 1.5 nM norgestrel to stimulate the androgen receptor.ATG_mPXR_XSP2 is one of 29 assay components measured or calculated from the ATG_XSP2_multi-species_TRANS assay. It is designed to make measurements of mRNA induction, a form of inducible reporter, as detected with fluorescence intensity signals by Reverse transcription polymerase chain reaction (RT-PCR) and Capillary electrophoresis technology.The assay endpoint ATG_mPXR_XSP2 was analyzed in the positive analysis fitting direction relative to DMSO as the negative control and baseline of activity. Using a type of inducible reporter, measures of mRNA for gain-of-signal activity can be used to understand the reporter gene at the transcription factor-level as they relate to the gene PXR. Furthermore, this assay endpoint can be referred to as a primary readout, because this assay has produced multiple assay endpoints where this one serves a reporter gene function. To generalize the intended target to other relatable targets, this assay endpoint is annotated to the nuclear receptor intended target family, where the subfamily is non-steroidal.
Nuclear receptor subfamily 1 group I member 2 (Mus musculus), sequence (O54915 whole entry, looked up): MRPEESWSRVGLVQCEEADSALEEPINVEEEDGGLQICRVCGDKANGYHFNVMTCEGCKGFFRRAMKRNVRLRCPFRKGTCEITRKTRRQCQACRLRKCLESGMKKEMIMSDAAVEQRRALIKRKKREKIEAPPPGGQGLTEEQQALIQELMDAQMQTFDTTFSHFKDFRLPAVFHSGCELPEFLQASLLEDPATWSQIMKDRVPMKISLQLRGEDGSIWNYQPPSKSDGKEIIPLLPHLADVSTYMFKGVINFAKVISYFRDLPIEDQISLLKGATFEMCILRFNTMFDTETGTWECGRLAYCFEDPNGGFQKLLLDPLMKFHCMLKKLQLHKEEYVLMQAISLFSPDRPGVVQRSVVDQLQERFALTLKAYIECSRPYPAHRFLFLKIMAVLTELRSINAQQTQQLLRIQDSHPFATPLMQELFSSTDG
Human liver HepG2 cells are transiently transfected with multiple reporter transcription units (MRTUs) in 6-well plates using FuGene 6 reagent (Roche; 3 ml FuGene/1 mg DNA). The MRTU constructs are regulated by a cis-regulating element (promoter). […] A major difference between the CIS and TRANS system is that in CIS activities of endogenous TFs are measured, whereas the TRANS assay evaluates changes in activities of exogenous, chimeric NR-Gal4 proteins. […] At the end of 24 hour incubation, total RNA was isolated using TriZol reagent (Invitrogen). The isolated RNA is then reverse-transcribed using oligo(dT) primer and Mo-MLV reverse transcriptase (Invitrogen) with DNAse I (Ambion) treatment for 30 min. The one-tenth of the produced cDNA was amplified by PCR using Taq DNA polymerase (Invitrogen) and two reporter sequence-specific primers. The PCR products were fluorescently labeled by primer extension with 6-arboxyfluorescein (6-FAM) 5'-labeled reporter sequence-specific primer (2 min at 95 C, 20 s at 68 C and 10 min at 72 C) and these products were digested with 5U of HpaI (New England Biolabs) for 2h at 37 C. The fragments were purified using Qiaquick PCR columns (Qiagen), analyzed on an ABI 3130xL genetic analyzer (Applied Biosystems) with peak positions identified by using a set of X-rhodamine (ROX)-labeled MapMarker1000 molecular weight standards (BioVentures). The raw capillary electrophoresis data was processed using Attagraph software (Attagene).
In the case of `CC(C)NC(=O)N1CC(=O)N(c2cc(Cl)cc(Cl)c2)C1=O`, the AC50 was 6.7 µM (active). The same measure, in the same setting: in the case of `CCN(CC)C(=O)C(C)Oc1cccc2ccccc12` (stereo not given) it was 6.17 µM (active). Consider `CSC(=O)c1c(C(F)F)nc(C(F)(F)F)c(C(=O)SC)c1CC(C)C`, for which the AC50 was 0.442 µM (active). With `N#Cc1c[nH]cc1-c1cccc2c1OC(F)(F)O2`, the AC50 was 6.52 µM (active) and 6.26 µM (active).

`Cc1c(COC(=O)[C@@H]2[C@H](/C=C(\Cl)C(F)(F)F)C2(C)C)cccc1-c1ccccc1`: the half-maximal activity concentration (AC50) is 2 µM (active). For `COP(=S)(OC)SCn1nnc2ccccc2c1=O`, the compound was called inactive.

`CC1(C)C(C=C(Cl)Cl)C1C(=O)OC(C#N)c1cccc(Oc2ccccc2)c1` (stereo not given): the AC50 is 2.65 µM (active). `CC1(C)CCC(=Cc2ccc(Cl)cc2)C1(O)Cn1cncn1` (stereo not given): the AC50 is 6.24 µM (active). As for `COP(=S)(OC)Oc1ccc([N+](=O)[O-])c(C)c1`, the AC50 is 4.6 µM (active). For the compound `C=C(C)CN(CC)c1c([N+](=O)[O-])cc(C(F)(F)F)cc1[N+](=O)[O-]`, the AC50 is 3.92 µM (active) and 2.8 µM (active).
